Assay results taken from PubChem BioAssay (NCATS).
Inconclusive results are not listed. Activity calls are given as the source filed them. The call rests on the fitted dose curve; in most records, active means well fitted inhibition curve with a large enough effect; inconclusive means small, poorly fitted or top-dose-only effect; inactive means flat fitted curve, though single readings scatter. Where a SMILES comes first, the peptide text is derived from it.

These molecules were tested on CRL-7250 (assay: Cytotoxic Profiling of Annotated Libraries Using Quantitative High-Throughput Screening (AID 1296008; further: nearly all actives have a fitted effect of over 60% in size)). Conditions: Five cell lines viability, CellTiter-Glo ATP luminescence, 48-72 h; max response: hits give low values.
Method in brief: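 Cytotoxicity was measured as CellTiter-Glo ATP luminescence, read after 10 min at room temperature. Compound treatment of the cells lasted 48 or 72 hr at 37 degrees Celsius in a qHTS format.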
On the % scale 0 is the no-effect control and ±100 the full control effect; potency means the concentration at half of the fitted maximal effect.

| Compound | outcome | max response | Potency |
| --- | --- | --- | --- |
| CC(=O)OCC(=O)[C@@]1(O)CCC2C3CCC4=CC(=O)CC[C@]4(C)C3[C@@H](O)C[C@@]21C (some centres undefined) | inactive |  |  |
| O=C(OCCN1CCOCC1)c1cccnc1Nc1cccc(C(F)(F)F)c1 |  | -4.59% (inactive) |  |
| CCCCCC[C@@H](CCC)C(=O)O |  | -4.37% (inactive) |  |
| CC(=O)N[C@@H](CO)C(=O)N[C@@H](CC(=O)O)C(=O)N[C@@H](CCCCN)C(=O)N1CCC[C@H]1C(=O)O (Ac-SDKP-OH) |  | 3.47% (inactive) |  |
| CN1CCC(=C2c3ccccc3CCc3cccnc32)CC1 |  | 3.77% (inactive) |  |
| O=C(OCC1(COC(=O)c2cccnc2)CCCC(COC(=O)c2cccnc2)(COC(=O)c2cccnc2)C1O)c1cccnc1 |  | -5.9% (inactive) |  |
| O=C1CC2(CCCC2)CC(=O)N1CCNCC1COc2ccccc2O1 (centres undefined) |  | -5.57% (inactive) |  |
| Cc1oc(-c2ccccc2)nc1CCC(=O)c1ccc(CC2SC(=O)NC2=O)cc1 (centres undefined) |  | -17.6% (inactive) |  |
| Cc1ccc(-c2ccccc2C#N)cc1 |  | 2.16% (inactive) |  |
| Nc1ccc2c(c1)CN1C(=O)c3ccccc3C1=N2 |  |  | 8.2 µM (active) |
| CCOC(=O)C(=O)CCCCCCl | inactive |  |  |
| CCC1=C[C@@H]2CN(C1)Cc1c([nH]c3ccccc13)[C@@](C(=O)OC)(c1cc3c(cc1OC)N(C)[C@H]1[C@@](O)(C(=O)OC)[C@H](OC(C)=O)[C@]4(CC)C=CCN5CC[C@]31[C@@H]54)C2 |  |  | 0.0422 µM (active) |
| CCCCC(O)/C=C(C)/C=C/C=C/C(=O)N1CCCC1=O (centres undefined) |  | 0.43% (inactive) |  |
| CCOc1ccc(NS(=O)(=O)c2ccc(N)cc2)nn1 |  | 2.59% (inactive) |  |
